# Only some compounds are listed: those with a hit (about 10% of all), similar ones and a draw of the others.
# Six1-Eya2 inh: Six1/Eya2 interaction inhibition | AlphaScreen GST-Six1/His-Eya2 binding, biochemical; hits give low values | activity change, % (concentration not given with the values) | 360,000 compounds, 0.56% hits | Q15475+O00167; in the data active = activity change below about -65%; inconclusive = mostly about -30% to -63%; note: % is set by controls: 0 for no effect and ±100 for the full control effect
#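 AlphaScreen with GST-Six1 and His-Eya2 (5X mix: 250 nM and 500 nM), glutathione donor and nickel acceptor beads; buffer 50 mM Tris pH 8.0, 300 mM NaCl, 1 mM TCEP; 1 h at 37 C in the dark.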
# HP1b chromo inh: blocks HP1-beta chromodomain binding to methylated histone tails. P83916. AlphaScreen HP1-beta / biotin-H3K9me3 peptide binding. Potency, µM (titrated, usually from 114 µM), for the others: top-dose activity change, negative = inhibition, actives largely listed as inhibitors. 390,000 compounds, 0.56% hits; note: potency is the fitted concentration of half-maximal effect; nearly all actives have a fitted effect of over 70% in size
#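 HP1-beta protein (50 nM final) preincubated 30 min at room temperature with biotinylated H3(1-18)K9me3 peptide (50 nM) in PBS pH 7.4, 0.01% Tween-20, then compound added for 30 min. AlphaScreen streptavidin donor/nickel chelate acceptor beads (10 ug/mL final), 30 min dark, luminescence read.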
# CtBP-E1A blk: CtBP/E1A binding inhibition | 340,000 compounds, 0.49% hits | AID 651724 | activity change, % (no concentration beside the values) | AlphaScreen GST-E1A/His-CtBP binding, 1536-well; hits give low values; in the data active = activity change below about -65%; inconclusive = mostly about -30% to -63%; note: % is set by controls: 0 for no effect and ±100 for the full control effect
#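 GST-E1A and His-tagged CtBP (125 nM each as 5X stock) were preincubated with pin-transferred compound for 2 h at 37 °C in the dark, then glutathione donor and nickel acceptor beads were added for 1 h before AlphaScreen reading.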
# BAZ2B inh: BAZ2B (human) inhibition; 360,000 compounds, 4.4% hits; Q9UIF8; Potency, µM (doses to about 114 µM), for inactives: at the highest dose activity change, negative = inhibition, hits mostly inhibitors; AlphaScreen BAZ2B-H3K14Ac peptide displacement; note: potency is the fitted concentration of half-maximal effect; % is set by controls: 0 for no effect and ±100 for the full control effect; nearly all actives have a fitted effect of over 60% in size
#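 Complex of BAZ2B and biotin-H3K14Ac (50 nM apiece) forms over 30 min at RT, then faces library compounds up to 110 uM for another 30 min; AlphaScreen beads added, 20 min dark incubation, luminescence read.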
# G9a block: G9a (human) methyltransferase inhibition; Potency, µM (top dose mostly 102 µM), for the others: at the top dose activity, negative = inhibition, actives largely listed as inhibitors; AID 504332; 350,000 compounds, 8.8% hits; G9a H3K9 monomethylation, AlphaScreen, 2 h; note: potency is the fitted concentration of half-maximal effect; % is set by controls: 0 for no effect and ±100 for the full control effect; nearly all actives have a fitted effect of over 75% in size
#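 Enzyme 20 nM + cpd, 15 min RT; add b-H3K9 pep 500 nM / SAM 20 uM; 2 h RT; anti-H3K9me1 Ab 0.5 ug/mL + SA donor / anti-rabbit acceptor beads 20 ug/mL each, 10 min; AlphaScreen read.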
# JMJD2A Tudor inh: blocks the human JMJD2A Tudor domain; Potency, µM (titrated, usually from 114 µM), for the others: at the highest dose activity change, negative = inhibition, hits mostly inhibitors; AlphaScreen JMJD2A-Tudor / H3K4me3 peptide binding; AID 504339; 390,000 compounds, 4.4% hits; O75164; note: potency is the fitted concentration of half-maximal effect; % is set by controls: 0 for no effect and ±100 for the full control effect; nearly all actives have a fitted effect of over 50% in size
# Numbers without * were called inactive; ? = inconclusive; . = not tested or not shown; [ ] = another dose, or the depositor's remark. Unless noted, calls come from the whole dose curve; as a rule, active = well fitted inhibition curve with a large enough effect; inconclusive = small, poorly fitted or top-dose-only effect; inactive = no such curve, though single readings can be large or run the other way.
SMILES,Six1-Eya2 inh,HP1b chromo inh,CtBP-E1A blk,BAZ2B inh,G9a block,JMJD2A Tudor inh
Cc1cccc(Cc2c(C)nc3c(-c4ccccc4)c(C)[nH]n3c2=O)c1,.,28.7%,.,-10.1%,20.3%[59 µM],-16.8%
CCOc1cc(/C=C(\CC(=O)O)c2nc3ccccc3s2)ccc1OC,6.2,27.2%,-11.0,-1.4%,1.8%,13.4%
CC(C)(S)[C@@H](N)C(=O)O,-6.3,-19.1%,-19.3,44.7µM*,?,3.98µM*
CC(OC(=O)c1cccc(S(=O)(=O)N2CCCCCC2)c1)C(=O)Nc1ccc(S(N)(=O)=O)cc1 (stereo unspecified),3.1,5.6%,-4.7,-3.6%,50.1µM*,-17.9%
O=S(=O)(c1ccccc1)C(/C=N\O)/C=C/c1ccccc1 (stereo unspecified),-0.7,-1.4%,2.3,-15.2%,7.94µM*,?
CCOc1ccc(OCc2cccc(C(=O)Nc3ccc(CN4CCCCC4)cc3)c2)cc1,-13.6,?,-20.2,?,20µM*,?
CCOC(=O)Cc1csc(NC(=O)/C=C/c2ccco2)n1,-9.4,20.4%,0.0,-28.3%,50.1µM*,-22.3%
CCC(CO)N=CC1=C(O)CC(C)(C)CC1=O (stereo unspecified),8.5,19.7%,-18.1,-1.0%,70.8µM*,-10.9%
CCCc1nnc(NC(=O)c2cc(=O)c3cc(C)c(C)cc3o2)s1,.,37.3%,.,-3.2%,0.8%[59 µM],-10.4%
CCc1nc2ccc(C(=O)NCCC(C)C)cn2c1N(CC)CCN(C)C,1.8,.,0.7,.,.,.
O=C(c1cnccn1)N1CCc2c([nH]c3ccccc23)C1c1cccc(Cl)c1 (stereo unspecified),-13.7,3.7%,-6.3,?,?,?
O=C1NC(=S)NC1Cc1ccc(O)cc1 (stereo unspecified),-0.9,67.3%,-0.5,.,.,-12.4%
O=C(O)c1sc2ncccc2c1OCc1ccccc1,12.3,32.4%,-2.7,-37.7%,-49.8%,-12.6%
CC(=O)OCC1=C(C(=O)O)N2C(=O)[C@@H](NC(=O)CSc3ccncc3)[C@@H]2SC1,.,.,.,.,2.1%[12.7 µM],.
COc1ccc(-c2c(C)[nH]n3c(=O)c(Cc4ccccc4)c(C)nc23)cc1OC,-67.1*,18.0%,?,-11.9%,-3.0%,-23.2%
O=C(Nc1ccc(N2CCC(c3ccccc3)C2)c(C(=O)O)c1)c1ccc(Cl)cc1 (stereo unspecified),.,16.1%,.,-34.2%,10µM*,?
c1ccc(CCSc2nccn2-c2ccccc2)cc1,-24.1,?,-15.8,39.8µM*,44.7µM*,?
O=C(Nc1cccc(F)c1)c1ccc(-c2cccnc2)c2ccoc12,2.9,.,6.7,.,.,.
CC(C)=CCC/C(C)=C/COc1c2occc2cc2ccc(=O)oc12,4.3,95.3%,7.0,.,.,27.2%
C=CCc1cc(C)ccc1OCCOCCC(C(=O)OCC)C(=O)OCC,27.3,88.1%,46.3,172.3%,55.0%[59 µM],8.4%
COc1ccccc1NS(=O)(=O)c1cc(NC(C)=O)ccc1N1CCCCC1,-19.2,?,1.3,.,8.91µM*,79.4µM*
COc1ccc(CNC(=O)COc2cc(O)c3c(c2)OC(C)(C)CC3=O)c(OC)c1,-2.0,1.7%,-4.1,9.2%[57.1 µM],.,89.1µM*
COc1ccc(NC(=S)N2CCCN(Cc3cc(C)ccc3C)C2)cc1,8.0,15.4%,-20.8,-38.6%,-2.1%,-28.7%
O=C(CSc1nnc(NC(=O)C2CC(=O)N(c3ccc(F)cc3)C2)s1)NCc1ccco1 (stereo unspecified),-1.6,17.8%,-13.2,-33.6%,44.7µM*,?
CCC(=S)/C=C1\Sc2ccccc2N1CCCS(=O)(=O)O,0.4,?,-2.8,?,.,28.2µM*
Cc1ccccc1N1CC(C(=O)Nc2ccc(S(=O)(=O)N3CCCCC3)cc2)CC1=O (stereo unspecified),-1.8,36.5%,0.6,-8.4%,70.8µM*,-17.4%[57.1 µM]
O=C(CSc1nc(-c2ccccc2)no1)N1CCN(c2ccccc2F)CC1,.,34.8%,.,8.5%,5.0%[59 µM],20µM*

# Screening data as filed in PubChem BioAssay.
